Results taken from PubChem BioAssay.
Values without a mark were called inactive. For part of these data: Entries with a potency or affinity are not part of this list. Calls of active or inactive are those of the source. Unless noted, the rule behind the calls is not given here.

Key:
[1] = antimalarial activity against Dd2 strain (AID 2302;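 active = growth inhibition above 50% at the single 2 µM test dose, taken to imply half-maximal potency below 2 µM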;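 note: 0% = DMSO untreated growth and 100% = chloroquine plus artemisinin killed control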); conditions: P. falciparum Dd2 in RBCs, LDH growth readout, 72 h; at 2 µM; hits give high values
[2] = HepG2 cytotoxicity, primary screen, cytotoxicity control for P. falciparum antimalarial project, cell-based, ATP luminescence (AID 2303;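 active = inhibition above 50%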;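 note: 0% = DMSO wells and 100% = digitonin-killed cells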); conditions: HepG2 viability, 24-48 h, at 10 µM, hits give high values
[3] = target: L-lactate dehydrogenase (Plasmodium falciparum (isolate CDC / Honduras)) (UniProt Q27743); experiment: PfLDH activity inhibition – cell lysate, 3D7 strain, counter-screen for P. falciparum growth inhibition project (AID 2304);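 note: 0% = vehicle and 100% = reference inhibitor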; conditions: P. falciparum 3D7 crude extract, LDH APAD/NBT absorbance; at 2 µM; hits give high values
[4] = inhibition of 3D7 malaria parasite growth – strain 3D7 (AID 2306);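 note: 0% = DMSO wells and 100% = chloroquine plus artemisinin control wells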; conditions: P. falciparum 3D7 erythrocytic growth, LDH absorbance, 72 h; at 2 µM; hits give high values
[5] = target: Calcium-dependent protein kinase 1 (Plasmodium falciparum (isolate 3D7)) (UniProt P62344); experiment: PfCDPK1 kinase inhibitors, biochemical, TCAMS library (AID 1159585; cut-off not given, nearly all actives have IC50 up to about 0.98 µM;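 note: inhibitors leave more ATP so luminescence rises with inhibition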); conditions: recombinant PfCDPK1, Kinase-Glo ATP depletion luminescence
[6] = target: Plasmodium falciparum protein kinase 6 (PK6, PF3D7_1337100) (UniProt Q8IDW1); experiment: PfPK6 kinase inhibitors, biochemical, TCAMS library (AID 1159586); conditions: recombinant PfPK6, Kinase-Glo ATP depletion luminescence
[7] = target: Protein kinase 7 (PK7), Plasmodium falciparum 3D7 (PF3D7_0213400) (UniProt Q7YTF7); experiment: inhibition of Plasmodium PK7 catalytic activity – biochemical, TCAMS antimalarial set, Kinase-Glo luminescence (AID 1159587); conditions: recombinant PfPK7, Kinase-Glo ATP depletion luminescence
[8] = target: Calcium-dependent protein kinase 4 (Plasmodium falciparum (isolate 3D7)) (UniProt Q8IBS5); experiment: PfCDPK4 kinase inhibitors, biochemical, TCAMS library (AID 1159588; cut-off not given, nearly all actives have IC50 up to about 0.91 µM); conditions: recombinant PfCDPK4, Kinase-Glo ATP depletion luminescence
Chain of Calcium-dependent protein kinase 4 (Plasmodium falciparum (isolate 3D7)) (Q8IBS5 whole entry, looked up): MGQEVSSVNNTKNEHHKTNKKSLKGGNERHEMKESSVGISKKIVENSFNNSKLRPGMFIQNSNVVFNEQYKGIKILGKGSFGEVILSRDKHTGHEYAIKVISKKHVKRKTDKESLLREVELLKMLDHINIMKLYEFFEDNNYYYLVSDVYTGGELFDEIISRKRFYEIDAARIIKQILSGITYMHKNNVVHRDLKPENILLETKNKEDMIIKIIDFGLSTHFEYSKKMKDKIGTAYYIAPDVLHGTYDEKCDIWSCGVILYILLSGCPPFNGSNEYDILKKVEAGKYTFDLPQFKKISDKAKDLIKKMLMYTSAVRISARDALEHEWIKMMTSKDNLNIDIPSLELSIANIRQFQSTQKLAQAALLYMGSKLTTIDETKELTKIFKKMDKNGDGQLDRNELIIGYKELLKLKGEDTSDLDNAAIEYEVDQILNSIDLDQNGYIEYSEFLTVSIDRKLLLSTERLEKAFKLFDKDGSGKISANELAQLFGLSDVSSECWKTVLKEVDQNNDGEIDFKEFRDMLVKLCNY

Chain of L-lactate dehydrogenase (Plasmodium falciparum (isolate CDC / Honduras)) (Q27743 whole entry, looked up): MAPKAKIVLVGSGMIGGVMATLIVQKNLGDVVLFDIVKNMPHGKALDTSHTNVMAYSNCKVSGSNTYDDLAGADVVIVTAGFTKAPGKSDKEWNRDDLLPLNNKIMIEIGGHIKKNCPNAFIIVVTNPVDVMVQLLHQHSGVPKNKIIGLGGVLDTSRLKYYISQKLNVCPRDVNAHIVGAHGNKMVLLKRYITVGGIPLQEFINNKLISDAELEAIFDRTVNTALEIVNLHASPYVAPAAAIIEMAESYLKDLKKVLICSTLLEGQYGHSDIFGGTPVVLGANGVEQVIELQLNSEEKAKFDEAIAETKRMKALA
Chain of Plasmodium falciparum protein kinase 6 (PK6, PF3D7_1337100) (Q8IDW1 1-305): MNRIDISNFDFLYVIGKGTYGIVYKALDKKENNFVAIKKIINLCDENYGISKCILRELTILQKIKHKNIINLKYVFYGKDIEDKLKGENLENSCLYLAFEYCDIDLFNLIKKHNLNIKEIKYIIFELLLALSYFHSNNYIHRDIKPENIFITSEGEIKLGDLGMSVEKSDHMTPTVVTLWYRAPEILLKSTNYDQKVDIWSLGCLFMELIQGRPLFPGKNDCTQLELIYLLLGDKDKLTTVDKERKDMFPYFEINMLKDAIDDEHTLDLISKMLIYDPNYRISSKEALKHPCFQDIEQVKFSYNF
Chain of Protein kinase 7 (PK7), Plasmodium falciparum 3D7 (PF3D7_0213400) (Q7YTF7 1-343): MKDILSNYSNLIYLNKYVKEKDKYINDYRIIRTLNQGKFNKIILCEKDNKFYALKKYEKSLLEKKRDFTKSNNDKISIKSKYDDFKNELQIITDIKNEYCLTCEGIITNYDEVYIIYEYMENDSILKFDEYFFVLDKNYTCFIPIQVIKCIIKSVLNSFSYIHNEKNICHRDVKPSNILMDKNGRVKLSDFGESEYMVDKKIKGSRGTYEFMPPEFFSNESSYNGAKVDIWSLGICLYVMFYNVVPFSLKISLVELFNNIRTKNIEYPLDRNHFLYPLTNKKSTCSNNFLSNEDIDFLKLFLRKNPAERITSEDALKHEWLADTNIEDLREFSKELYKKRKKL
Chain of Calcium-dependent protein kinase 1 (Plasmodium falciparum (isolate 3D7)) (P62344 whole entry, looked up): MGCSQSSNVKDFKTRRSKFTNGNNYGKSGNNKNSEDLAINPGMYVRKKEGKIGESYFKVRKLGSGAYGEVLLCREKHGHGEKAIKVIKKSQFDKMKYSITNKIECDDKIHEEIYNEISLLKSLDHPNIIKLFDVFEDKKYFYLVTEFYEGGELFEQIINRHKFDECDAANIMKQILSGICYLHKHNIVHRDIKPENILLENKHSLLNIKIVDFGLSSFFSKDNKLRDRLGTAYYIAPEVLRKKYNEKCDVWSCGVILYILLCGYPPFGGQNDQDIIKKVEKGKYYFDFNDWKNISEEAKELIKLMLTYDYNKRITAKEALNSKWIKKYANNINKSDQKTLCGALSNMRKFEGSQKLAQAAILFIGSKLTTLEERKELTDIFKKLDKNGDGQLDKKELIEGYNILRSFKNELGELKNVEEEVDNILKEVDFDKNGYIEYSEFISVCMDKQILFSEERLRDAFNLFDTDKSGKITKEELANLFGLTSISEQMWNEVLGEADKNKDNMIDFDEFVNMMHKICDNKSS

Compound | growth inhibition [1] | inhibition [2] | inhibition [3] | growth inhibition [4] | outcome [5] | outcome [6] | outcome [7] | outcome [8]
O=[N+]([O-])c1cccc(-n2nc(NCc3ccc(Cl)cc3)nc2-c2ccc(F)c(C(F)(F)F)c2)c1 | 93% (active) | 6% | -3% | 98% (active) | inactive | inactive | inactive | inactive
COc1cc2c(cc1OC)C(C(=O)Nc1cc(OC)c(OC)c(OC)c1)C(c1ccc(SC)cc1)N(C)C2=O (configuration not stated) | 64% (active) | 14% | 2% | 97% (active) | inactive | inactive | inactive | inactive
Cc1cccc2[nH]c(-c3ccc(-c4ccc(NC(=O)CN5CCN(C)CC5)cc4)s3)nc12 | 86% (active) | 56% (active) | -9% | 95% (active) | inactive | inactive | inactive | inactive
COc1cccc2cc(C(=O)N[C@@H](CC(C)C)C(=O)N[C@H](/C=N/NC(=O)OC(C)(C)C)CC(C)C)oc12 | 57% (active) | 8% | -2% | 88% (active) | inactive | inactive | inactive | inactive
Oc1ccc(-c2ccccc2)cc1CNC1CCCCC1 | 100% (active) | 24% | -3% | 95% (active) | inactive | inactive | inactive | inactive
COc1ccc(C(=O)Nc2ccc3oc(-c4ccc(C(F)(F)F)cc4)cc3c2)cc1CCCN(C)C | 27% | 98% (active) | -1% | 98% (active) | inactive | inactive | inactive | inactive
CCOc1cc(C)c(C2CCN(CCCCNC(=O)c3ccc(NC(=O)c4ccc(Cl)cc4)cc3)CC2)cc1C | 87% (active) | 10% | 1% | 100% (active) | inactive | inactive | inactive | inactive
Cc1cc(N(C)C)nc(Nc2ccc(NC(=O)c3ccccc3Cl)cc2)n1 | 31% | 3% | -2% | 88% (active) | inactive | inactive | inactive | inactive
Cc1c(C)c2c(c(C)c1O)CCC(C)(CCC(=O)O)O2 (configuration not stated) | -4% | 8% | 0% | 96% (active) | inactive | inactive | inactive | inactive
Cc1ccccc1Cc1cccc(/N=C(\N)Nc2ccc(Cl)cc2)n1 | 56% (active) | 48% | -7% | 91% (active) | inactive | inactive | inactive | inactive
O=c1cc(NCCCNCc2ccc(Cl)c(Cl)c2)[nH]c2ccc(C(F)(F)F)cc12 | 68% (active) | 10% | -5% | 103% (active) | inactive | inactive | inactive | inactive
O=C(c1cc(-c2ccccc2)n[nH]1)N1CCN(S(=O)(=O)c2ccc(Cl)s2)CC1 | 81% (active) | 9% | 1% | 88% (active) | inactive | inactive | inactive | inactive
CC(=O)Nc1ccc(COc2ccc(Nc3ccnc4cc(-c5ccccn5)ccc34)cc2)cc1 | 94% (active) | 99% (active) | 3% | 99% (active) | inactive | inactive | inactive | inactive
CC(C)Nc1cc(C(=O)N[C@@H](Cc2ccccc2)[C@H](O)CNC2CCOCC2)c(F)c(N2CCCCS2(=O)=O)c1 | 98% (active) | 2% | -2% | 98% (active) | inactive | inactive | inactive | inactive
COc1cc(C(=O)N2CCOC(CCN3CCC[C@H]3C(=O)Nc3ccccc3)(c3ccc(Cl)c(Cl)c3)C2)cc(OC)c1OC (some centres not stated) | 88% (active) | 3% | -2% | 98% (active) | inactive | inactive | inactive | inactive
NC(N)=Nc1nc(-c2cccc(NC(=O)Cc3ccccc3)c2)cs1 | 9% | 1% | -8% | 99% (active) | inactive | inactive | inactive | inactive
CCOC(=O)c1c(NC(NC(=O)c2ccc(C(C)(C)C)cc2)C(Cl)(Cl)Cl)sc2c1CCCC2 (configuration not stated) | 94% (active) | 1% | -3% | 98% (active) | inactive | inactive | inactive | inactive
O=C(NCCc1ccccc1)N(Cc1ccccc1-c1cccc(CNCc2ccc3c(c2)OCO3)c1)C1CCN(Cc2ccccc2)CC1 | 77% (active) | 29% | 5% | 93% (active) | inactive | inactive | inactive | inactive
CCNc1cc(C(=O)N[C@@H](Cc2cccc(Cl)c2)[C@H](O)CNC(C)CCCC(C)C)cc(N2CCCCS2(=O)=O)c1 (some centres not stated) | 78% (active) | 7% | -1% | 98% (active) | inactive | inactive | inactive | inactive
Oc1cc2c(cc1CN1CCN(Cc3ccc(Cl)s3)CC1)CCC2 | 76% (active) | 7% | -3% | 98% (active) | inactive | inactive | inactive | inactive

Compound | growth inhibition [1] | inhibition [2] | inhibition [3] | growth inhibition [4] | outcome [5] | outcome [6] | outcome [7] | outcome [8]
CCCN1CCCN(Cc2cccc(NC(=O)c3ccc(-c4ccccc4)cc3)c2)CC1 | 15% | 34% | 1% | 92% (active) | inactive | inactive | inactive | inactive
CC1(C)N=C(N)N=C(N)N1c1ccc(Oc2ccccc2)cc1 | 3% | 13% | -6% | 98% (active) | inactive | inactive | inactive | inactive
CCNc1cc(C(=O)N[C@@H](Cc2ccccc2)[C@H](O)CNC(CC)c2cccc(Cl)c2)cc(N2CCCCS2(=O)=O)c1 (some centres not stated) | 98% (active) | 12% | -2% | 100% (active) | inactive | inactive | inactive | inactive
COc1cccc(Nc2nc(C)cc(Nc3cccc(C#N)c3)n2)c1 | 92% (active) | -2% | -3% | 101% (active) | inactive | inactive | inactive | inactive
CCOC(=O)c1ccc(NC(=O)N[C@@H](Cc2ccccc2)C(=O)NC2CCN(Cc3ccc(O)cc3)C2)cc1 (some centres not stated) | 2% | 7% | -6% | 95% (active) | inactive | inactive | inactive | inactive
CCc1cn2c3c(cc(C(=O)N[C@@H](Cc4ccccc4)[C@H](O)CNCc4ccccc4C)cc13)N(C)S(=O)(=O)CC2 | 98% (active) | 3% | 5% | 98% (active) | inactive | inactive | inactive | inactive
O=C(NC1CCC(N2CCC(c3ccccc3C(F)(F)F)CC2)CC1)c1cc2ccccc2[nH]1 (configuration not stated) | 98% (active) | 80% (active) | -5% | 100% (active) | inactive | inactive | inactive | inactive
Cc1oc(-c2ccc(Cl)cc2)cc1C(=O)NCCC1CCN(CCCCCNC(=O)/C=C/c2ccc(Cl)c(Cl)c2)CC1 | 88% (active) | 100% (active) | -4% | 100% (active) | inactive | inactive | inactive | inactive
COc1ccc2c(NN=Cc3c(OC)ccc4ccccc34)cc(C)nc2c1 | 85% (active) | 7% | 2% | 102% (active) | inactive | inactive | inactive | inactive
O=C(NCCc1cccc(Cl)c1Cl)c1ccc(N2CCN(c3ccncc3)CC2)nc1 | 79% (active) | 38% | 2% | 101% (active) | inactive | inactive | inactive | inactive
Cc1cc(N(CCN2CCCCC2)CCN2CCCCC2)nc(Nc2ccc(Cl)cc2)n1 | 79% (active) | 19% | -4% | 101% (active) | inactive | inactive | inactive | inactive
O=C(Nc1ccc(CN2CCOCC2)cc1)c1ccc(-c2cc(Cl)ccc2Cl)o1 | 13% | 5% | -1% | 101% (active) | inactive | inactive | inactive | inactive
Cn1c(-c2ccccc2)cc2c3c(N)nc(N)nc3ccc21 | 30% | 27% | -2% | 100% (active) | inactive | inactive | inactive | inactive
O=C(CCCCCNC(=O)c1ccc(O)c(-c2ccc(Cl)c(Cl)c2)c1)NCCc1ccc(Cl)c(Cl)c1 | 20% | 57% (active) | -6% | 97% (active) | inactive | inactive | inactive | inactive
Cc1cnc(NCC2CCCCC2)nc1NCC(=O)Nc1ccccc1 | 51% (active) | 21% | 0% | 90% (active) | inactive | inactive | inactive | inactive
COc1ccc(-c2cnc3ccc(NCc4ccc(S(N)(=O)=O)cc4)nn23)cn1 | 98% (active) | 16% | 0% | 98% (active) | inactive | inactive | inactive | inactive
C=CCn1c(SCC(=O)Nc2cc(C)ccc2OC)nc2sc(C)cc2c1=O | 86% (active) | 6% | -5% | 100% (active) | inactive | inactive | inactive | inactive
CN(C)C(=O)CC(=O)NCc1cccc(Cl)c1 | 3% | 4% | 3% | 99% (active) | inactive | inactive | inactive | inactive
Cc1ccn2c(N(Cc3ccccc3)C(=O)c3ccc(Cl)c(Cl)c3)c(-c3ccccc3)nc2c1 | -5% | -20% | -7% | 95% (active) | inactive | inactive | inactive | inactive
